Only some compounds are listed: those with a hit (about 2.1% of all), similar ones and a draw of the others.
D2 antag = D2 dopamine receptor (human) antagonism | inhibition, % at 10 µM | 340,000 compounds, 2% hits | P14416 | HEK293 TREx D2 cells, calcium flux, dopamine EC80; in the data active = inhibition above about 30%; inactive = below that, where a call was filed; also: 0% is about no effect
Target sequence (P14416 whole entry, looked up): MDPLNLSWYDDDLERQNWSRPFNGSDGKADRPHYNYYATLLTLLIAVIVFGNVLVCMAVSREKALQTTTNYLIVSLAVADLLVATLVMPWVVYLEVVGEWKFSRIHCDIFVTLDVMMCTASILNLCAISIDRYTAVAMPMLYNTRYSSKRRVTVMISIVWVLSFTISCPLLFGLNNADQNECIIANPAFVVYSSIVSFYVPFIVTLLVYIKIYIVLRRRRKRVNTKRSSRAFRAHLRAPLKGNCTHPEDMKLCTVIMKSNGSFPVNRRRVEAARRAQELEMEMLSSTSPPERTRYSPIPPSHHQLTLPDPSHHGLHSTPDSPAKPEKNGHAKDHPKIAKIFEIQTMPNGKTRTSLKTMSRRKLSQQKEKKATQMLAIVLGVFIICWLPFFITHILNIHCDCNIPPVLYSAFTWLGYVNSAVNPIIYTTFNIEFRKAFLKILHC
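Calcium mobilization kinetics were recorded at 1 s intervals in tetracycline-induced HEK293 T-REx D2 cells, first for 180 s after compound addition and then 180 s after EC80 dopamine.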
D2 PAM-1 = positive allosteric modulators of human D2 dopamine receptor. P14416. HEK293 T-REx D2, calcium flux, EC20 dopamine potentiation. potentiation, % at 10 µM. 340,000 compounds, 0.34% hits. AID 485347;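 active = potentiation over 3 SD above the plate norm, cut at about 30% in these data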; also: 0% is about no effect
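Potentiation of an EC20 dopamine calcium response measured kinetically over 180 s, after a preceding 180 s compound-only read flagging agonists. Cells: inducible Hek293 Trex D2 line, 4000/well, cultured overnight at 30 C before dye loading.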
LDHA block = blocks human lactate dehydrogenase A | activity change, % (values are at about 110 or 230 µM) | purified LDHA, NADH/diaphorase-resazurin fluorescence; stronger effect = lower value | P00338 | 480,000 compounds, 0.15% hits; in the data active = activity change below about -30%; inconclusive = mostly about -25% to -30%;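 also: plate controls were DMSO wells for no effect and wells without enzyme for full effect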
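Human LDH5 (2 nM) was incubated with 0.06 mM NADH and 0.2 mM pyruvate for 5 min at room temperature in Tris pH 7.4. Remaining NADH was coupled through diaphorase/resazurin, and resorufin fluorescence was read at 0 and 20 min.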
D2 ag-1 = human D2 receptor agonism in beta-arrestin assay; 360,000 compounds, 0.084% hits; activation, % (no concentration beside the values); P14416; AID 624465; DiscoveRx PathHunter D2 beta-arrestin, luminescence, 90 min; 100% = 57 uM dopamine signal; in the data active = activation above about 40%; inconclusive = between about 15% and that limit
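DiscoveRx PathHunter D2 beta-arrestin cells (2,100/well) attached overnight, then compound-stimulated 90 min at 37 C in HBSS/10 mM HEPES/0.1% Tween-20 buffer; beta-galactosidase complementation read by luminescence after 1 h at ambient temperature. Dopamine 57 uM final (EC100) as control.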
D2 PAM-2 = potentiates the human D2 dopamine receptor allosterically | DiscoveRx D2 beta-arrestin cells, luminescence, 90 min; 100% = 57 uM dopamine signal | potentiation, % (test concentration not listed) | 360,000 compounds, 0.23% hits; in the data active = potentiation above about 50%; inconclusive = mostly about 30% to 49%
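D2 cells co-treated with compound plus 50 nM dopamine (EC20) for 90 min at 37 deg C to detect potentiation. Beta-arrestin recruitment was read as enzyme-fragment luminescence after 1 h at ambient temperature. Full response was set by 57 uM dopamine.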
D2 ag-2 = D2 dopamine receptor (human) agonism; P14416; HEK293 T-REx D2 cells, calcium flux agonist mode; activation, % at 2 µM; 340,000 compounds, 0.53% hits;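 active = activation over 3 SD above normal in the single-dose calcium agonist read, cut at about 30% in these data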; also: 0% is about no effect
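Agonism is scored from calcium flux in a force-coupled, inducible HEK293 cell line expressing D2, read kinetically for 180 s after compound addition against dopamine controls.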
Active calls of the source: *; u = inconclusive; x = not tested or not shown.

SMILES	D2 antag	D2 PAM-1	LDHA block	D2 ag-1	D2 PAM-2	D2 ag-2
CSc1ccccc1N=CC1=C(O)CC(C)(C)CC1=O	4.0	17.8	1.2	-1.1	-8.7	0.8
CCc1ccc(CNC(=O)CN2C(=O)c3cccnc3Oc3ccc(Cl)cc32)cc1	x	x	-32.5*	x	x	-1.7
Cc1ccc(OCC(=O)O/N=C(\N)Cc2ccc(Cl)cc2)cc1	-3.2	-11.6	-3.2	-2.5	-0.1	3.6
COc1cccc(C(=O)C2CCCN(Cc3cccc(-n4cccn4)c3)C2)c1 (stereo not drawn)	31.7*	-23.1	-6.9	-2.9	-10.2	-1.1
COCCCNC(=O)Cn1ncc2ccsc2c1=O	30.4*	-0.2	-0.9	-3.0	0.2	0.1
O=C(Nc1ccccc1Cl)c1cc(C2CC2)nn1-c1ccccc1	x	x	-0.2	x	x	x
COCC(=O)N1CCN(c2oc(-c3ccccc3C)nc2S(=O)(=O)c2ccc(C)cc2)CC1	x	x	11.6	x	x	x
Cn1c(CN2CCCCC2)nc2cc(NS(=O)(=O)c3ccc(Cl)cc3)ccc21	72.6*	-17.7	-4.4	-3.6	-22.0	1.1
CC(=O)Nc1ccc(S(=O)(=O)N2CCCN(S(=O)(=O)c3ccc(C)cc3)CC2)cc1	30.7*	-1.3	1.5	1.2	-2.3	0.1
O=C(Cc1c[nH]c2ccccc12)N1CCN(S(=O)(=O)c2cc(F)ccc2F)CC1	x	x	-36.8*	x	x	x
NC(=O)CC(NC(=O)c1cccc(Br)c1)c1ccc(NCC2CC2)c([N+](=O)[O-])c1 (stereo not drawn)	37.7*	-8.9	-3.8	-3.1	-10.8	0.2
COC(=O)CCC(=O)OC1(C)C(=O)C=C2C=C(C3CC3)N(Cc3ccc4c(c3)OCO4)C=C2C1=O (stereo not drawn)	-4.7	18.9	19.0	8.7	72.6*	-0.5
CC(C)C(C)(C#N)NC(=O)CSc1ncnc2sc(-c3ccccc3)cc12 (stereo not drawn)	31.0*	-13.3	-4.8	1.0	-10.4	0.6
CCOC(=O)c1cccc(Nc2nc3ccccc3nc2NS(=O)(=O)c2ccc(C)cc2)c1	x	x	-2.3	x	x	x
Nc1cc(=O)[nH]c(SCC(=O)Nc2cc(Cl)cc(Cl)c2)n1	30.1*	-16.7	-7.0	-1.6	-37.4	-0.6
CCOc1ccc(CN(C)Cc2cc(=O)oc3cc(C)ccc23)cc1	x	x	-21.2	x	x	x
CCC(=O)NC12CC3CC(CC(C3)C1)C2	x	x	-2.3	x	x	x
COc1ccc(-n2nc([N+](=O)[O-])c(=NC3CCN(Cc4ccccc4)CC3)n2O)cc1	71.2*	-49.2	6.3	u	15.7	0.3
C#CCNC(=O)/C=C/c1ccc(C)cc1	39.7*	4.4	-4.7	-1.8	-13.1	0.0
O=C(Nc1cccc(C(F)(F)F)c1)c1nc2ccccc2nc1N1CCCC1	x	x	7.2	x	x	x
CCOC(=O)c1ccccc1NC(=O)CSc1nccn1C	-1.5	53.4*	-1.1	-2.0	-21.2	0.5
CC(C)N=c1scc(-c2cccs2)n1/N=C/c1ccc(O)c(O)c1O	-7.7	3.9	25.6	u	54.6*	5.2
CCN1CCN(C(=S)Nc2cccc(C(F)(F)F)c2)CC1	x	-7.2	-1.7	-3.6	-7.8	x
N#Cc1c(N2CCN(CC(=O)Nc3ccc(Cl)cc3)CC2)nc(-c2ccco2)c2c1CCC2	x	x	-0.9	x	x	x
Cc1c(NS(=O)(=O)c2ccccc2)cc(Cl)c(O)c1C	-6.3	x	13.6	u	61.9*	3.0
COC(=O)c1ccc(-c2ccc(C=O)o2)cc1	x	x	-3.0	x	x	x
C=CCC1=C/C(=C\c2c(N)n3nc(CC(=O)N4CCCC4)sc3nc2=O)C=C(OC)C1=O	2.4	-5.3	-8.7	-5.3	-1.6	40.0*
COc1ccccc1CNC(=O)N[C@@H](Cc1ccccc1)C(=O)O	37.0*	-0.3	-0.8	-0.7	-6.2	-0.1
CCn1nc(C)c(CN2CCC(C(=O)Nc3cccc(-c4cccc(F)c4)c3)CC2)c1C	37.8*	-18.3	-1.4	2.5	-4.6	-1.7

Source: PubChem (National Center for Advancing Translational Sciences (NCATS))
